# Compounds with a hit are over-represented: about 5.1% of the library has one in this group of screens.
# ROMK mod – ROMK potassium channel modulators, primary screen, cell-based, thallium flux, MLSMR library; Tet-inducible ROMK, thallium flux fluorescence; actives lie on both sides; ATP-sensitive inward rectifier potassium channel 1 (Homo sapiens), P48048; 130,000 tested, 2% active; B-score at 10 µM;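 active = signal ratio slope over the read window, or its plate-corrected B-score, at least 3 SD from the plate mean, either direction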;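 also: B-score of the F/F0 ratio slope over 7 to 12 s after thallium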
# RAM network inh – inhibitors of the yeast RAM network, primary screen, dse1pr::URA3 reporter, 5-FOA selection | inhibition, % at 50 µM | 190,000 tested, 1.8% active | S. cerevisiae dse1pr::URA3 reporter, 5-FOA growth OD615, 2 d; analog-sensitive cbk1-as2 kinase mutant strain;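 active = inhibition above a set limit, 3 SD over mean compound inhibition, cut at about 8.4% in these data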;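 also: 0% = DMSO-only wells with no growth and 100% = 10 µM 1-NA-PP1 full growth; inhibition rescues growth on 5-FOA so higher OD means more RAM inhibition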
# S1P3 antagonist – S1P3 receptor antagonists, primary screen, cell-based. 170,000 tested, 0.27% active. Sphingosine 1-phosphate receptor 3 (Homo sapiens), Q99500. CHO S1P3 NFAT-BLA reporter, FRET fluorescence, antagonist mode. AID 485, 2006. inhibition, % at 4.98 µM;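 active = inhibition above the plate cutoff, the mean inhibition of test wells on that plate plus 3 SD, cut at about 28% in these data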;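 also: cells challenged with S1P at its EC80 of 0.8 µM; blue over green emission ratio from cleaved BLA substrate after 4 h stimulation; 0% = S1P-stimulated wells and 100% = unstimulated DMSO-only wells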
# Target sequence (Q99500 whole entry, looked up): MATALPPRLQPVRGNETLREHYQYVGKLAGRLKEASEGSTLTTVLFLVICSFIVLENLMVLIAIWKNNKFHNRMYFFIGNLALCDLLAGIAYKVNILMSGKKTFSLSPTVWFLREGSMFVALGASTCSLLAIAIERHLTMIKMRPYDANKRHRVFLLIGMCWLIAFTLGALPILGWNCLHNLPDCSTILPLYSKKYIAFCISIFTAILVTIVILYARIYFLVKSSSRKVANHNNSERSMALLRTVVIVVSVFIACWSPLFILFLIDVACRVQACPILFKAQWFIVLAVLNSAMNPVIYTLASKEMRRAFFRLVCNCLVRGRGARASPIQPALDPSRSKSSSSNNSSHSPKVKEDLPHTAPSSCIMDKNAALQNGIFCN
# S1P4 antag – S1P4 receptor antagonists, primary screen, cell-based; S1P4-expressing cells, antagonist mode, reporter read-out; inhibition, % at 4.98 µM; 220,000 tested, 0.26% active; in the data active = inhibition above about 29%;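 also: 0% = wells stimulated with agonist and 100% = vehicle wells without agonist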
# Target sequence (O95977 whole entry, looked up): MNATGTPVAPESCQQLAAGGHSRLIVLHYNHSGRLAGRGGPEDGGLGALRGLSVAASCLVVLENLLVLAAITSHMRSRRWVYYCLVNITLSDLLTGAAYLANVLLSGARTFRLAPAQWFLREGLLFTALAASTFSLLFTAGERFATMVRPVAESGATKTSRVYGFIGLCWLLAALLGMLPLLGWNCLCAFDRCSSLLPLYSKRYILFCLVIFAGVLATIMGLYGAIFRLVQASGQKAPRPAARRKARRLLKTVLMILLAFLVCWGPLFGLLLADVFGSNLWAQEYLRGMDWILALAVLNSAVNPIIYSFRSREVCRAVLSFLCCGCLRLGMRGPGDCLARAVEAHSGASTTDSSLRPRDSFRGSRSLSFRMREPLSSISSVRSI
# S1P4 ag – S1P4 receptor agonists, primary screen, cell-based. activation, % at 4.98 µM. Sphingosine 1-phosphate receptor 4 (Homo sapiens), O95977. AID 1509, 2009. 220,000 tested, 0.35% active. S1P4-expressing cell line, agonist reporter assay; in the data active = activation above about 11%;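 also: 0% = DMSO vehicle and 100% = reference agonist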
# Cl transport mod – KCC2 cotransporter modulators, thallium flux, primary screen, cell-based, HEK293 KCC2, FluoZin-2 fluorescence, MLSMR; 190,000 tested, 2.2% active; AID 1456, 2008; B-score of Tl+ flux slope (higher = more flux/activation; lower = inhibition) at 10 µM; KCC2 cells, thallium flux FluoZin-2 fluorescence;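 active = thallium flux slope and its plate-corrected score both differing from the plate sample mean at a set confidence after two filtering rounds, in either direction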;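 also: slope of fluorescence scaled to starting intensity during 10 to 20 s after thallium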
# KCC2 sec1 – KCC2 modulators in sodium-free buffer, confirmation, cell-based, HEK293 KCC2, thallium flux, secondary assay; normalised thallium flux (F/F0 slope) at 10 µM; 3,700 tested, 15% active; AID 1713, 2009; FluoZin2 fluorescence; hits give high values; shares compounds with Cl transport mod;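 active = thallium flux slope above the same plate's solvent-only control mean plus 3 SD; inconclusive = the two replicate wells disagree; inactive = no significant difference from solvent-only control wells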
# KCC2 bumet counter – thallium flux persisting under bumetanide in KCC2 cells, confirmation, counter-screen for KCC2 modulator project, cell-based, HEK293 KCC2, FluoZin2, secondary assay 3. shares compounds with Cl transport mod. 3,700 tested, 49% active. normalized thallium flux at 10 µM. HEK293-KCC2 + bumetanide/ouabain; hits give high values;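 active = thallium entry rate above the same plate's blocked-transporter control wells by more than 3 SD; inconclusive = the two repeat wells disagree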;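 also: raw slope of fluorescence over initial fluorescence between 10 and 20 s after thallium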
# KCC2 secondary2 – KCC2 modulators without ouabain present, confirmation, cell-based, HEK293 KCC2, thallium flux, FluoZin2, secondary assay 2; normalized thallium flux at 10 µM; shares compounds with Cl transport mod; AID 1715, 2009; thallium flux FluoZin2 fluorescence; actives lie on both sides; F/F0 rise rate, 10–20 s post-thallium; 3,700 tested, 23% active;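 active = thallium flux slope more than 3 SD above or below the plate's solvent-only control mean, mostly below; inconclusive = the two repeat wells disagreed; inactive = no significant shift from solvent-only controls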;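 also: raw slope with 0.1% DMSO as baseline and bumetanide as block control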
# HEK counter1 – thallium flux modulation in parental HEK cells, confirmation, counter-screen for KCC2 modulator project, cell-based, counterscreen 1. shares compounds with Cl transport mod. HEK293 parental cells, thallium flux FluoZin2, ouabain; baseline-ratio fluorescence slope, 10–20 s after thallium. thallium flux rate (normalised fluorescence) at 10 µM. 3,700 tested, 46% active. AID 1716, 2009;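 active = thallium flux rate significantly above the same plate's solvent-only control wells, beyond their mean plus 3 SD; inconclusive = the two replicate wells gave conflicting results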
# KCC2 retest ouab – KCC2 inhibitors and activators, ouabain retest, confirmation, HEK-KCC2 cells | AID 1717, 2009 | raw Tl+ flux slope (below DMSO = inhibition, above = activation) at 10 µM | 3,700 tested, 48% active | HEK293-KCC2, thallium flux FluoZin2 fluorescence; bidirectional: low = inhibitor, high = activator | shares compounds with Cl transport mod;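 active = thallium flux slope beyond 3 SD from same-plate DMSO control mean in most replicates, usually higher, sometimes lower; inconclusive = repeat tests gave conflicting results; inactive = no significant difference from controls in most replicates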;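 also: slope of initial-normalized fluorescence between seconds 10 and 20 after thallium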
# HEK293 Tl flux2 – native HEK Tl+ uptake effects, second counter-screen – HEK cells, counterscreen 2, counter-screen for KCC2 modulator project, confirmation. HEK293 parental, thallium flux FluoZin-2 fluorescence slope. thallium flux slope at 10 µM. shares compounds with Cl transport mod. 3,700 tested, 33% active;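 active = thallium flux slope above the same plate's solvent-control mean plus 3 SD in both duplicate wells; inconclusive = duplicate wells that disagreed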;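 also: run without ouabain in cells lacking the KCC2 cotransporter; slope of fluorescence scaled to its starting value between 10 and 20 s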
# * marks the source's active call; other numbers are inactive results; ? = inconclusive; . = no result given.
SMILES,ROMK mod,RAM network inh,S1P3 antagonist,S1P4 antag,S1P4 ag,Cl transport mod,KCC2 sec1,KCC2 bumet counter,KCC2 secondary2,HEK counter1,KCC2 retest ouab,HEK293 Tl flux2
CC(C)Cn1c(-c2ccc(Br)cc2)c[nH]c1=S,-1.46,0.6,-8.4,-19.8,1.6,22.1*,0.0067,0.0278*,?,0.0246*,0.0291*,0.025*
O=[N+]([O-])c1ccccc1/C=C/C=N/n1c(-c2ccc(Cl)cc2)n[nH]c1=S,.,2.0,.,-27.9,0.7,3.62*,0.00749,0.00917*,0.0333,0.0103*,?,0.0123*
NN/C(=C\[N+](=O)[O-])Nc1ccc(Cl)cc1,0.0202,0.1,-1.0,1.7,-1.0,6.7*,0.0109,0.0228*,0.032,0.00999*,0.0214,0.0103
CNc1ccccc1C(=O)OCC(=O)c1ccccc1,0.0301,0.7,6.1,-2.8,1.5,-1.11,.,.,.,.,.,.
O=c1cc(-c2ccccc2)[nH]n1-c1nc2ccccc2s1,.,3.0,20.4,-17.8,-1.1,14.1*,0.0082,0.0367*,?,0.025*,0.0402*,0.0166*
Cc1ccc(NC(=S)N(Cc2cccs2)Cc2cc3cccc(C)c3[nH]c2=O)cc1,0.972,4.3,-22.0,-16.0,-0.1,0.57,.,.,.,.,.,.
Cc1nc(C(=O)NNC(=O)c2ccccc2Cl)c(C(F)(F)F)o1,.,.,-0.6,-13.6,1.0,5.64*,0.00715,0.00702*,0.03,0.0095*,?,?
Cn1c(C(=O)OC(C(=O)NC2CCCC2)c2ccncc2)cc2sccc21 (stereo unspecified),.,1.3,23.0,-3.8,0.2,-5.18*,0.00677,?,0.025*,0.0074,?,0.0101
COc1ccc(C)cc1S(=O)(=O)N1c2ccccc2CC1C (stereo unspecified),.,0.7,.,-5.4,-0.1,.,.,.,.,.,.,.
Cc1ccc2c(Cl)cc(Cl)c(OCC(=O)N(C(C)C)C(C)C)c2n1,.,1.9,10.8,0.9,2.0,4.03*,0.0161,0.014*,0.0284,0.0105*,0.0186,0.0118
O=C1OCC2OC(O)C(O)C(O)C2OC(=O)c2cc(O)c(O)c(O)c2-c2c(O)c(O)c3oc(=O)c4c(c(O)c(O)c5oc(=O)c2c3c54)-c2c1cc(O)c(O)c2O (stereo unspecified),.,.,.,.,.,1.03,.,.,.,.,.,.
C=CCn1c(SCC(=O)Nc2ccc(NC(=O)c3ccco3)c(OC)c2)nnc1-c1ccncc1,-0.62,3.1,-32.7,-20.4,-0.1,.,.,.,.,.,.,.
CC(C)OP(=O)(OC(C)C)C(Nc1ccccc1)c1cccnc1 (stereo unspecified),-0.532,.,1.4,-3.8,-0.3,-0.105,.,.,.,.,.,.
O=C(c1ccccc1Oc1ccccc1)N1CCN(c2ccccc2F)CC1,.,0.2,.,-5.3,-0.1,-0.319,.,.,.,.,.,.
O=C(NCc1ccccc1)c1cccc(Br)n1,-0.723,-0.7,-2.1,0.8,1.8,-0.281,.,.,.,.,.,.
O=C(NC(=S)N(CC1CCC1)CC1CCCO1)c1cccc([N+](=O)[O-])c1 (stereo unspecified),.,1.3,-11.9,-7.1,-0.2,98.6*,0.0435*,0.0895*,0.0447*,0.0774*,0.0755*,0.0315*
CCn1c(N)nc2c1c(=O)n(C)c(=O)n2C,.,1.5,23.9,-2.5,-2.2,.,.,.,.,.,.,.
OCCCNc1nc(-c2ccccc2)nc2c1oc1ccccc12,.,.,-6.5,-29.1,0.4,-0.678,.,.,.,.,.,.
Cc1csc(NC(=O)CSc2ccc(-c3ccccc3)nn2)n1,-0.599,4.4,4.0,-17.0,1.7,-5.64*,0.0139,0.00507,0.019*,0.00684,0.0131,0.00975
O=C(Nc1ccc(Br)cc1F)c1sccc1-n1cccc1,-1.17,4.7,.,8.8,-0.7,-1.17,0.0078,0.00478,0.0328,0.00819,0.0197,0.0114
O=C(Nn1c(O)c(C=C2N=c3ccccc3=N2)sc1=S)c1ccccc1Cl,.,3.0,.,-13.9,-0.5,-4.38*,0.0169,0.00483,0.0203*,0.0077,0.0136,0.0118
COC(=O)c1cc(NC(=O)c2c(F)c(F)c(F)c(F)c2F)cc(C(=O)OC)c1,.,1.6,2.7,-5.7,-1.4,-1.28,.,.,.,.,.,.
O=C(Nc1cccc(Cl)c1)N1CCN(Cc2ccccc2)CC1,.,0.9,-44.8,-0.4,2.7,-4.62*,0.00724,0.00543,0.0298,0.00723,0.0294*,?
CC(C)(CC(=O)O)CC(=O)Nc1ccc(Oc2ccc(C(C)(C)C)cc2)nc1,.,.,3.9,6.2,1.0,4.85*,0.00558,0.00445,0.0299,0.00715,0.0187,0.00982
CN(C)C(=O)COc1ccc(Oc2ccccc2)cc1,-0.354,-0.5,6.5,-10.8,1.9,-0.405,.,.,.,.,.,.
Cc1cc(C)nc(N2CCCC(C(=O)NC(C)CCc3ccco3)C2)n1 (stereo unspecified),-0.53,0.8,20.9,-19.4,-2.1,.,0.00748,0.00502,0.0329,0.00656,0.0184,0.0102
COc1ccccc1Cn1nnc2c(=O)[nH]c(C3CCN(C(=O)c4ccc(F)cc4)CC3)nc21,-0.118,1.6,-5.1,-12.1,1.4,-0.931,.,.,.,.,.,.
COc1cc(C(=O)NC(=S)N(C)Cc2ccccc2)cc(OC)c1OC,-0.664,3.1,-8.5,3.6,-1.7,10.9*,0.0184*,0.0508*,0.0312,0.0168*,0.0334*,0.0122*
